MITF primary = human MITF inhibition, primary screen. O75030. 650,000 compounds, 0.91% hits. inhibition, % at 2.6 µM. AID 1259374. AlphaScreen MITF homodimerization, bead proximity signal; in the data active = inhibition above about 50%;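 also: 0% = vehicle wells with protein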
GPR151 activ = human GPR151 activation. Q8TDV0. PathHunter beta-arrestin GPR151 cells, luminescence. activation, % at 11.2 µM. 650,000 compounds, 1% hits. AID 1508602; in the data active = activation above about 4.9%;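 also: 0% = median of compound wells and 100% = cells with positive control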
FBW7 activator = human FBW7 E3 ligase activation, primary screen; Q969H0; AID 1259310; AlphaScreen FBW7–phospho-cyclin E peptide binding, activator screen; normalized activity (activation), % at 26.1 µM; 650,000 compounds, 0.13% hits; in the data active = normalized activity above about 1.9%;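 also: purified mutant Fbw7 with reduced substrate affinity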
Target sequence (Q969H0 whole entry, looked up): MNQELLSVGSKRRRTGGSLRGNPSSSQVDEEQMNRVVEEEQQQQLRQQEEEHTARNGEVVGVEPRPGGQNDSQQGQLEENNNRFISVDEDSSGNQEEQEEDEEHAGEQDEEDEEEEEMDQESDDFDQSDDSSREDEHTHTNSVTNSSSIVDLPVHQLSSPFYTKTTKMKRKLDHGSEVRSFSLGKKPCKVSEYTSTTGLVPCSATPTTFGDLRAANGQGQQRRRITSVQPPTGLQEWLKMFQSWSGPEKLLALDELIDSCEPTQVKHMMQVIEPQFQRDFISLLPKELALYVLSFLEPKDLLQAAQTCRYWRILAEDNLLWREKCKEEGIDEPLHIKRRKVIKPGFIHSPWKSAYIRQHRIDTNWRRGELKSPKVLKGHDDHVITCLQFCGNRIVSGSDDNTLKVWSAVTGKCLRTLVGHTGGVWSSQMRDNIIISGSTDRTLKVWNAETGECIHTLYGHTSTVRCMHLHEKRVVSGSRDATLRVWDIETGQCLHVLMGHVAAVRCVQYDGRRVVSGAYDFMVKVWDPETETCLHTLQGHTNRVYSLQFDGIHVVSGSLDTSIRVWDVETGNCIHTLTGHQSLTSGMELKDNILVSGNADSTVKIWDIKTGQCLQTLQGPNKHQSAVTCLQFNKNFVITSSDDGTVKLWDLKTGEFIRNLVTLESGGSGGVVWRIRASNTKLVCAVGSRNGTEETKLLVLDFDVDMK
TEAD-YAP block = TEAD-YAP interaction inhibition. inhibition, % at 9.12 µM. 640,000 compounds, 1.4% hits. AID 1259422. HEK-TIYL cells, TEAD-Gal4/YAP UAS-luciferase luminescence; in the data active = inhibition above about 32%;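 also: 0% = median of test compound wells and 100% = reference inhibitor wells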
MITF inh conf = confirmation of human MITF inhibitors; shares compounds with MITF primary; AlphaScreen MITF homodimerization, biotin/His-MITF beads; inhibition, % at 2.6 µM; 4,700 compounds, 16% hits; AID 1259372;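 active = inhibition above a cutoff derived from the DMSO control wells, cut at about 28% in these data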;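 also: 0% = MITF dimer wells with DMSO only; inhibitors lower the bead chemiluminescence by keeping MITF from dimerizing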
AlphaScreen DR = optically interferes with AlphaScreen signal in dose response; IC50, µM; shares compounds with MITF primary; 480 compounds, 6% hits; AlphaScreen optical interference counterscreen, cell-free; AID 1259373; call rule not given here
AlphaScreen intf2 = optically interferes with AlphaScreen signal; shares compounds with MITF primary; LysRS AlphaScreen counterscreen, signal interference, triplicate; inhibition, % at 2.6 µM; 4,700 compounds, 7.6% hits; AID 1259376;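 active = inhibition above a cutoff derived from the DMSO control wells, cut at about 30% in these data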
The depositor's hits bear a star; x = no result shown. The list is not random: actives were taken first. Their share in the collection is about 3.4%.

SMILES	MITF primary	GPR151 activ	FBW7 activator	TEAD-YAP block	MITF inh conf	AlphaScreen intf2	others
COc1ccc(C(=O)NCCN2CCn3cc(OCc4ccccc4)c(=O)cc3C2=O)cc1	2	3	0	3	x	x
COc1cc(NC(=O)c2nn3c(c2Cl)NC(c2cccs2)CC3C(F)(F)F)cc([N+](=O)[O-])c1 (stereo unspecified)	74*	0	0	-4	-5	-8
COc1ccc(Cc2nnc(N/N=C/c3c(CO)cnc(C)c3O)[nH]c2=O)cc1OC	111*	0	-1	4	107*	100*
CC1CCCC(N2CCN(C(=O)c3cccs3)CC2)C1 (stereo unspecified)	53*	0	1	3	-6	-2
O=C(c1ccc(F)cc1)N1CCN(C2CCN(Cc3ccccc3)CC2)CC1	57*	-2	1	13	9	18
CN(C)CCN(C)C(=O)c1ccc(-c2ccsc2)nc1N(C)C	0	0	0	-15	x	x
Cc1ccc(/C=C(\C#N)C(=O)Nc2c(Cl)cccc2Cl)o1	74*	-2	0	-14	5	18
CCCOC(=O)c1cccc(NC(=O)COc2ccc(Br)cc2)c1	15	1	0	-18	x	x
O=C(CN1CCN(c2ccccc2F)CC1)NCCC1=CCCCC1	68*	0	0	-6	12	11
CCc1ccc(CN2CCN(C3CCN(Cc4ccccc4)CC3)CC2)cc1	55*	-1	0	6	-9	0
CN1CCC(N(C)Cc2cccc(Br)c2)CC1	35	0	0	-3	x	x
CCC(=O)c1ccccc1OCCN1CCN(Cc2ccccc2)CC1	66*	1	0	14	7	3
COc1ccc(CCC(=O)N(C)Cc2c(C)nn(C)c2C)cc1	7	-2	1	14	x	x
O=C(N/N=C\C1CC2CCC1C2)c1cccc(Br)c1 (stereo unspecified)	2	1	0	-43	x	x
COc1ccccc1N1CCN(C2CCCN(S(=O)(=O)c3ccc(C)cc3)C2)CC1 (stereo unspecified)	-6	1	0	1	x	x
CN(C)[C@@H]1C(=O)C(C(=O)NCN2CCCC2)=C(O)[C@@]2(O)C(=O)C3=C(O)c4c(O)cccc4[C@@](C)(O)C3CC12 (stereo partly specified)	72*	1	0	-3	78*	8	AlphaScreen DR=>6.5
CCOc1ccc2nc(SCC(=O)Nc3ccc(N4CCOCC4)cc3)c(C#N)cc2c1	6	1	1	17	x	x
C#CCOc1cc(OC)c(OC)c(OC)c1C=O	5	0	0	10	x	x
Clc1cc(Br)ccc1OCCN1CCNCC1	57*	0	0	-9	-158	-3
COc1ccc(C(=O)N2CCN(Cc3ccccc3Br)CC2)cc1	59*	0	0	3	1	8
O=[N+]([O-])c1ccccc1S(=O)(=O)N1CCN(C2CCN(Cc3ccccc3)CC2)CC1	74*	1	0	-5	6	15
Clc1ccc(CNC2CCN(Cc3ccccc3)CC2)cc1	-11	1	0	7	x	x
CCN(CCCNC(=O)c1ccc(Cn2c(=S)[nH]c3cc(C(=O)OC)ccc3c2=O)cc1)c1ccccc1	4	0	0	2	x	x
CC[C@H](C)[C@@H]1NC(=O)[C@H]2CN(C(=O)Nc3cccc(F)c3)CCN2C1=O	58*	0	0	6	75*	4	AlphaScreen DR=>6.5
COc1ccc(-c2nc3ccccc3c(=O)n2OC(=O)c2cccs2)cc1OC	12	0	0	0	x	x
SMILES	MITF primary	GPR151 activ	FBW7 activator	TEAD-YAP block	MITF inh conf	AlphaScreen intf2	others
O=C(NCc1nnc(SCc2ccccc2Cl)o1)c1ccccc1	-7	-1	0	-6	x	x
CC(C)(C)n1ncc2c(=O)n(Cc3cccc(Cl)c3)cnc21	62*	1	0	-12	11	13
COc1cc(C(=O)N2CCN(Cc3ccc(Br)cc3)CC2)cc(OC)c1OC	54*	0	0	-3	9	9
COc1cccc(OC)c1C(=O)N1CCN(Cc2ccccc2C)CC1	71*	-1	0	1	8	-6
COc1cc(OC)cc(C(=O)N2CCN(Cc3cccnc3)CC2)c1	66*	-2	0	24	8	18
O=C1CCN(S(=O)(=O)c2ccc([N+](=O)[O-])cc2)CCN1	9	4	0	9	x	x
O=C1NC(=O)N(c2cccc(F)c2)C(=O)/C1=C\C=C\c1ccco1	27	0	0	-3	x	x
CCc1ccccc1NC(=O)CN(C)C(=O)CN(C)Cc1ccccc1OC	81*	0	0	-6	16	15
O=C(CCCC[C@@H]1SC[C@@H]2NC(=O)N[C@@H]21)NCCCC[C@H](NC(=O)CCN1C(=O)C=CC1=O)C(=O)O	124*	-2	x	x	124*	101*
Nc1ccc(-c2cn3c4c(sc3n2)CCCC4)cc1	-9	0	0	27	x	x
Oc1ccc(CN2CCOCC2)c2cccnc12	91*	0	0	67*	99*	99*
CCCCOc1ccc(CSCCN=C(N)N)cc1	7	0	0	17	x	x
Fc1ccc(Cn2cc(/C=N/n3cnnc3)c3ccccc32)cc1	18	-2	1	-2	x	x
Cc1ccc(-n2nnnc2-c2nc3ccccc3s2)cc1	15	-2	0	2	x	x
COc1ccc(CN2CCN(C(=O)c3ccccc3F)CC2)cc1Br	54*	0	0	-3	27	-10
O=C(Nc1ccc(NC(=O)c2cccs2)cc1)c1ccco1	76*	-3	0	-47	-3	-4
COc1ccccc1N1CCN(C(=O)c2ccc3c(c2)C(=O)N(c2ccccn2)C3=O)CC1	68*	-1	0	1	-7	-4
Cc1cnc(NC(=O)C(C)NCCN(C)C)s1 (stereo unspecified)	4	0	0	3	x	x
CC(=O)N1CCN(c2ccc(NC(=S)NC(=O)c3ccccc3)cc2)CC1	52*	0	0	-7	8	20
Nc1nc(Nc2ccccc2)nc2nc[nH]c12	60*	0	0	-2	2	12
Cc1cnc(CNc2cc(-c3ccccn3)nc(-c3ccccn3)n2)nc1	110*	1	-1	16	115*	100*
COc1cc(CN2CCN(Cc3cccc4ccccc34)CC2)c([N+](=O)[O-])cc1OC	70*	2	0	-15	12	0
O=C(Nc1ccc(F)cc1)N1CCn2cnnc2C1	-4	1	0	-2	x	x
COc1ccccc1-n1c(SCC(=O)NNC=O)nnc1-c1ccc(C)cc1	84*	-2	0	-46	5	8
COc1ccc(CN2CCN(C(=O)c3ccncc3)CC2)c(OC)c1OC	51*	-1	0	-8	-2	-4
O=C(/C=C/c1ccc(-c2cccc(C(F)(F)F)c2)o1)c1ccco1	78*	3	0	-11	70*	29	AlphaScreen DR=>6.6
Cc1ccc(CN2CCN(S(=O)(=O)c3ccccc3[N+](=O)[O-])CC2)cc1	58*	2	0	8	12	21

From PubChem BioAssay
